Source: PubChem BioAssay (NCI)
Several values for one entry are separate records, joined by “and”; a condition that tells them apart may be missing. Identical values can stand only once. Compounds without any hit were thinned out: in the full panel of roughly 83,000, 20% have a hit.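 Results are percent growth after 48 hours of single-concentration exposure. 100 means growth as in untreated cells, lower positive values show inhibition; negative values down to -100 show cell death.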 Activity calls are given as the source filed them. The calls were made as follows: active = growth percent below 10; inactive = the rest.

Tested on: NCI-H460 lung
Experiment: NCI-60 one-dose screen, 48 h (100 = growth as untreated, 0 = no growth, -100 = all killed)
Conditions: 10 µM unless noted

SMILES	growth
ON=C1CCCCCCCC1	114% (inactive) and 110% (inactive)
CCOC(=O)N(O)c1ccc(/C=C/c2ccccc2)cc1	23.5% (inactive) and 22% (inactive)
O=S(=O)(O)c1ccc(N=Nc2ccc(N=Nc3cccc4ccccc34)c(S(=O)(=O)O)c2)cc1	98.9% (inactive)
COc1ccc(-c2nn3c(-c4cc(F)c(Cl)cc4Cl)nnc3s2)cc1	32.5% (inactive)
CCc1c2c(nc3ccc(OCc4ccc(B5OC(C)(C)C(C)(C)O5)cc4)cc13)-c1cc3c(c(=O)n1C2)COC(=O)[C@]3(O)CC	1.68% (active)
O=C(O)c1ccccc1Cc1ccc(F)c2ccccc12	109% (inactive) and 99.2% (inactive)
CCCCC1COc2cccc3c2N1C=C/C3=C\C(=O)N(C)c1cccc(Cl)c1 (stereo not drawn)	105% (inactive)
COc1ccc(/C=C2\COc3ccc(O)c(O)c3C2=O)c(OC)c1OC	24.9% (inactive)
CC12OC(CC(O)C1O)n1c3ccccc3c3c4c(c5c6ccccc6n2c5c31)C(=O)N(CCN1CCOCC1)C4=O (stereo not drawn)	-12.5% (active)
COc1ccc(/C=N/C2=C(C#N)C(c3ccccc3)c3c(ccc4ccccc34)O2)cc1 (stereo not drawn)	15.5% (inactive)
COc1ccc(-c2cc3cnc4ccccc4c3oc2=O)cc1	104% (inactive)
O=C(/C=C/c1ccc(F)cc1)Nc1ncc(Cc2ccc(F)cc2)s1	17% (inactive)
COc1cc(/C=C2\CCC/C(=C\c3cc(CN4CCCC4)c(O)c(OC)c3)C2=O)cc(CN2CCCC2)c1O	6.28% (active)
CN(C)CCCn1c2c(c3ccc(N4CCNCC4)cc3c1=O)C(=O)c1ccccc1-2	-47.9% (active)
C=CCOc1ccc(/C=C2\SC(=S)N(CCc3ccc(O)cc3)C2=O)cc1	97.4% (inactive)
CCOC(=O)C1=C(C)N=C2SC=C(c3ccc(F)cc3)N2[C@H]1c1cn(-c2ccccc2)nc1-c1ccc(Cl)cc1	102% (inactive)
COc1ccc(/C=N/NC(=O)CN2CCN(c3cc4c(cc3F)c(=O)c(C(=O)O)cn4C3CC3)CC2)cc1O	105% (inactive)
COc1cccc(C2C(C#N)=C(N)Oc3cc(OCCCCCC[P+](c4ccccc4)(c4ccccc4)c4ccccc4)ccc32)c1 (stereo not drawn)	-44.4% (active)
Cc1nn(-c2nc(-c3cc4ccccc4oc3=O)cs2)c(C)c1N=Nc1ccccc1	108% (inactive)

SMILES	growth
Cn1cc2c(=O)nc3c(-c4nc5ccccc5[nH]4)n[nH]n3c2n1	81.9% (inactive)
O=C1c2cccc3cccc(c23)C(=O)N1N1C(=O)c2cccc3c(N4CCNCC4)ccc(c23)C1=O	72.4% (inactive)
Cc1nc2sc(C(=O)Nc3cccc4ncccc34)c(N)c2cc1C(C)O (stereo not drawn)	80.9% (inactive)
CCOC(=O)c1nc2c3ccccc3cnn2c1C(=O)c1ccc(OC)cc1	103% (inactive)
O=C1/C(=C/c2ccccc2[N+](=O)[O-])Cc2ccccc21	7.04% (active) and 23.6% (inactive)
COc1cc(/C=C2/C=C(c3ccc(C(C)(C)C)cc3)N(CCc3ccc(S(N)(=O)=O)cc3)C2=O)cc(OC)c1OC	35.6% (inactive)
COC(=O)N/N=C/c1c[n+]([O-])c2ccccc2[n+]1[O-]	105% (inactive)
Cc1nc(-n2[nH]c(=O)ccc2=O)sc1N=Nc1ccccc1	102% (inactive)
CC1(Cc2ccccc2)CC2=C(C(=O)O1)C(c1ccccc1)NC(=O)N2 (stereo not drawn)	110% (inactive)
Cc1ccc(/C=C/c2c(C(=O)/C=C/c3ccccc3)c(C)nc3ccccc23)cc1	-9.62% (active)
CC1=C2[C@@H](CC1)[C@]1(C)O[C@@](C3CC3)(C[C@H]1OC(=O)CO)[C@H]2OC(=O)/C=C/c1ccccc1	90.7% (inactive)
COc1ccc(S(=O)(=O)Nc2cc(Sc3cccc4cccnc34)c(O)c3ccccc23)cc1	4.45% (active)
CCN(CC)CCCN1C(=O)c2c(c(C)c3c(oc4cc(OC)ccc43)c2C)C1=O	92.6% (inactive)
CN1Cn2c(ccc2C(F)(F)F)C(=O)CS1(=O)=O	110% (inactive)
O=c1cc(N/N=C/c2ccc(F)cc2)c2cc(Cl)ccc2[nH]1	102% (inactive)
Cc1cccc(-c2nnc(SCC(=O)Nc3ncc(Cc4ccccc4)s3)n2N2C(=O)CSC2=S)c1	20% (inactive)
COc1ccc(/C(C)=C(\c2ccc(OCCN3CCCCCC3)cc2)c2ccc(OC(=O)C3CCCCC3)cc2)cc1	-65.6% (active)
COc1ccc2c(c1)c(C(=O)c1nc(-c3cn(C)c4ccccc34)no1)cn2C	101% (inactive)
CCOC(=O)c1nnn(Cc2cc(=O)oc3c2ccc2ccccc23)c1C	104% (inactive)
